Results: PubChem BioAssay AID2669 (National Center for Advancing Translational Sciences (NCATS), 2010)
Values joined by “and” are separate entries in the source; they are usually repeats but may differ in a detail not shown here. Equal entries are not always repeated. Inconclusive results are not listed. Unmarked numbers belong to inactive results. Active and inactive are the calls of the source. The call rests on the fitted dose curve; in most records, active means well fitted inhibition curve with a large enough effect; inconclusive means small, poorly fitted or top-dose-only effect, or effect the other way; inactive means flat fitted curve, though single readings scatter.

assay: qHTS Assay Multiplex Screening to Identify Dual Action Probes in a Cell Model of Huntington: Cytoprotection (Protease relase); settings: PC12 HttQ103 cells, Cytotox-Glo protease release, 40 h; series mostly up to 46.1 µM; activity change, negative = inhibition: at the top concentration
Outline: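 Cytotox-Glo luminescence of released protease served as the cytoprotection readout. Compounds were added alongside 100 nM final tebufenozide to PC12 cells carrying ecdysone-inducible GFP-tagged HTT exon 1 with 103 glutamines.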

Structure (SMILES)	Potency	activity change, negative = inhibition
O=C(Nc1cccnc1)Nc1ccccc1Cl	3.16 µM (active)	
Cn1nnnc1Sc1ncnc2scc(-c3cccc(C(F)(F)F)c3)c12	14.1 µM (active)	
Cn1nnnc1Sc1ncnc2scc(-c3ccccc3)c12	2.82 µM (active) and 7.94 µM (active)	
CCN(CC)CCNc1ccc(CO)c2sc3ccccc3c(=O)c12	10 µM (active)	
Cn1nnnc1Sc1ncnc2scc(-c3ccc(S(C)(=O)=O)cc3)c12	11.2 µM (active)	
COc1ccc(CNC(=O)CN(C(=O)CCC(=O)Nc2ccccn2)c2ccccc2OC)cc1		-2.31%
COc1cc(NC(=O)COC(=O)[C@@H]2CCCN2S(=O)(=O)c2ccc(Cl)cc2)cc(OC)c1OC		11.8%
Cc1csc(N/N=C/c2ccc(O)c([N+](=O)[O-])c2)n1	1.78 µM (active)	
NC(=O)c1sc2nccc(Nc3ccccc3)c2c1N		-13.6%
Cn1nnnc1Sc1ncnc2scc(-c3ccc4ccccc4c3)c12	10 µM (active)	
Cn1nnnc1Sc1ncnc2scc(-c3ccc(Br)cc3)c12	7.08 µM (active)	
NC(=O)C1CCN(CCC(=O)Nc2ccc(Br)cc2)CC1		-9%
CN1C(=O)CC(Sc2ncccc2C(=O)O)C1=O (centres undefined)		4.06%
O=Nc1c(-c2c(O)[nH]c3ccccc23)[nH]c2ccccc12	631 nM (active) and 1.41 µM (active)	
COc1ccc2cc3cc(C(=O)N4CCN(c5ccccc5)CC4)oc3nc2c1	2.24 µM (active)	
CCCCCCCCNc1ncnc2ccccc12		27%
COc1cc(Cc2cnc(N)nc2N)cc(OC)c1OC		15.3%
CCOC(=O)c1noc(C)c1C(=O)Nc1cccc(F)c1	7.08 µM (active)	
Cc1cc(C)nc(Sc2nc(C)nc3c2oc2ccccc23)n1		-11.1%
Oc1ccc(/C=C/c2cc(O)cc(O)c2)cc1	2.24 µM (active)	
Cn1nnnc1Sc1ncnc2scc(-c3cccc(C#N)c3)c12	10 µM (active)	
Cn1nnnc1Sc1ncnc2scc(-c3ccccc3[N+](=O)[O-])c12	20 µM (active)	
Cc1ccccc1N=C(N)Nc1ccccc1C		0.765%
Cn1nnnc1Sc1ncnc2scc(-c3cc4ccccc4o3)c12	7.08 µM (active)	
Cn1nnnc1Sc1ncnc2scc(-c3cccc(F)c3)c12	11.2 µM (active)	
Cn1nnnc1Sc1ncnc2scc(-c3ccc4c(c3)OCO4)c12	10 µM (active)	
C=C1CCC2[C@](C)(CO)[C@H](O)CC[C@@]2(C)[C@@H]1C/C=C1/C(=O)OC[C@H]1O (some centres undefined)		3.85%
CCc1nc(SCC(=O)Nc2nc3c(s2)CCCC3)c2ccccc2n1		-52.8%
O=C(Nc1nc(-c2ccc(-c3ccccc3)cc2)cs1)C1CCCO1 (centres undefined)	11.2 µM (active)	
